# About 83,000 compounds went through this panel and 20% of them were active in at least one assay; those are over-represented in the sample as a whole.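 48-hour exposure, single concentration, 96-well plates; percent growth endpoint where 0 means no net growth. Active: below 10.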 Activity calls are given as the source filed them.
# Test system: HOP-92 NSCLC
# Assay: NCI-60 one-dose screen, 48 h (100 = growth as untreated, 0 = no growth, -100 = all killed)
# Conditions: 10 µM unless noted
row,Structure (SMILES),growth
1,CN1CCN(Cc2ccc(NC(=O)c3[nH]ncc3Nc3ncnc4c3CCC4)cc2)CC1,-33% (active)
2,CCN(C(=O)CN1CCN(c2cc3c(cc2F)c(=O)c(C(=O)O)cn3C2CC2)CC1)c1nc(-c2ccc(OC)cc2)cs1,40% (inactive)
3,C[C@@H]1CC[C@@H]2[C@@H]1[C@H](OC(=O)/C=C/c1ccccc1)[C@]1(C3CCCCC3)C[C@@H](OC(=O)CO)[C@@]2(C)O1,55.3% (inactive)
4,Cc1cc(=O)oc2cc(Oc3nc(-c4ccc(Cl)cc4)cn4c(-c5ccc(Cl)cc5)cnc34)ccc12,91% (inactive)
5,Nc1cc2ccncc2c2ccccc12,73.9% (inactive)
6,O=C([C@@H](COCc1ccccc1)N1C(=O)[C@@H](N2C(=O)OC[C@@H]2c2ccccc2)[C@H]1/C=C/c1ccccc1)N1CCC(CCN2CCCCC2)CC1,76.1% (inactive)
7,COc1ccc(N(Cc2cc(OC)c(OC)c(OC)c2)C2OC(=O)c3ccccc32)cc1 (stereo not drawn),51.3% (inactive)
8,Cn1c2ccccc2c2c3c(c4c5ccccc5[nH]c4c21)C(=O)N(N)C3=O,80% (inactive)
9,COC(/C=C/c1ccc([N+](=O)[O-])cc1)OC,85% (inactive)
10,OC(c1cccc(C(F)(F)F)c1)c1cnccc1NC1CCCCCC1 (stereo not drawn),5.31% (active)
11,O=C(CNC1C2CC3CC(C2)CC1C3)Sc1nnc2sc3ccccc3n12 (stereo not drawn),46.2% (inactive)
12,C=CC[N+]1(CC)CCN=C1CCCCCCCCCCCCCCCCC (stereo not drawn),-57.6% (active)
13,O=C(Nc1ccc(CN2CCOCC2)cc1)c1[nH]ncc1Nc1ncnc2sccc12,22.9% (inactive)
14,O=c1c(/C=C/c2ccco2)nnc(SCCN2CCOCC2)n1/N=C/c1ccc([N+](=O)[O-])cc1,90.5% (inactive)
15,COc1cc(C2CC(=O)Nc3c2c(C)nn3-c2nc3ccccc3[nH]2)cc(OC)c1OC (stereo not drawn),89.8% (inactive)
16,CCCCN(CCCC)CCC(C)(O)c1cc2ccccc2c2ccccc12 (stereo not drawn),44.2% (inactive)
17,OCCNCCNc1c2ccccc2nc2ccccc12,81.1% (inactive)
18,C/C(=C(/c1ccc(O)cc1)c1ccc(OCCN(C)C)cc1)c1ccccc1,54.9% (inactive)
19,CC#Cc1nc2ccccc2c(=O)[nH]1,92.7% (inactive)

row,Structure (SMILES),growth
1,CNC(=O)c1cc(Oc2ccc3nc(NC(=O)Nc4ccc(N5CCC(N(C)C)CC5)cc4)sc3c2)ccn1,74.7% (inactive)
2,CCN(CC)CCCNc1cc(OC)cc2nc3cc(Cl)ccc3nc12,-9.1% (active)
3,Cn1c2ccccc2c2c3c(c4c5ccccc5n(CCCCCC#N)c4c21)C(=O)N(O)C3=O,-11.2% (active)
4,CN1CCN(Cc2ccc(NC(=O)c3[nH]ncc3Nc3ccnc4ccsc34)cc2)CC1,76.2% (inactive)
5,O=C(NCc1cccc(C(F)(F)F)c1)[C@H](CCC(=O)N1CCN(C2CCCCC2)CC1)N1C(=O)[C@@H](N2C(=O)OC[C@@H]2c2ccccc2)[C@H]1/C(Cl)=C/c1ccccc1,32.6% (inactive)
6,CC/C(=C(\c1ccccc1)c1ccc(OCCNC)cc1)c1ccccc1,-85.6% (active)
7,O=C(COCc1c(-c2ccccc2)no[n+]1[O-])Nc1ccc(C(=O)/C=C/c2ccc3c(c2)OCO3)cc1,73.2% (inactive)
8,COc1ccc2nc(NC(=O)c3cccnc3Nc3cc(OC)c(OC)c(OC)c3)sc2c1,-64.6% (active)
9,CCCCCCCCCc1cc(CN2CCCCC2)c(O)c(CN2CCCCC2)c1,12.7% (inactive)
10,CCOc1ccc(Nc2nc(-c3c(C)nc4ncccn34)cs2)cc1,18.2% (inactive)
11,C=C1CCC2C3(C)COC(C)(C)OC3CCC2(C)C1C/C=C1/C(=O)OCC1OC(C)=O (stereo not drawn),123% (inactive)
12,CSc1nc(NCCO)c(C#N)c(-c2cccc(N)c2)n1,95.7% (inactive)
13,Nc1ccc(N2CCOCC2)cc1,114% (inactive)
14,O=C1C[C@H](Sc2nc(-c3ccc(F)cc3)cc(C(F)(F)F)n2)[C@H]2CO[C@@H]1O2,105% (inactive)
15,Cc1nc2sc(C(=O)Nc3cccc4c3OCCO4)c(N)c2cc1C(C)O (stereo not drawn),49.6% (inactive)
16,COc1cc(NCCCCN=C(N)N)c2ncccc2c1,68.8% (inactive)
17,CCOC(=S)SCc1ccc(Cl)cc1,49.3% (inactive)
18,NCc1cn2cc(Cl)sc2n1,101% (inactive)
19,O=C1C=CC(=O)c2c1nc1n2CCCC1,132% (inactive)

# Reference: PubChem BioAssay (NCI)
